The nature of assay [1]: qHTS assay to test for compound auto fluorescence at 460 nm (blue) in HEK293 cell free culture (AID 720681). The procedure, abridged:
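Blue fluorescence (Ex 405/Em 460 nm, triamterene-equivalent) was read immediately after pin transfer of compound or DMSO into medium (DMEM, 10% FBS) without cells.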
(In general: Quantitative high-throughput screening tests each substance at several concentrations.)

A short description of assay [2]: qHTS assay to test for compound auto fluorescence at 535 nm (green) in HEK293 cell free culture (AID 720682). The procedure, abridged:
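Measurement is a direct plate read of green fluorescence (485 nm in, 535 nm out) after compound addition to serum-supplemented DMEM lacking cells, with fluorescein used to express intensities.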

Assay [3] in a line: qHTS assay to test for compound auto fluorescence at 590 nm (red) in HEK293 cell free culture (AID 720683). The procedure, abridged:
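Red-channel autofluorescence of compounds in culture medium (DMEM, 10% FBS), no cells, measured at 540/590 nm. Rose Bengal sodium is the reference fluorophore for equivalence.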

Assay [4] in a line: qHTS assay to test for compound auto fluorescence at 590 nm (red) in HepG2 cell free culture (AID 720684). In a few lines:
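Steps: dispense MEM/10% FBS medium, no cells; pin compound or DMSO vehicle; read red channel, Ex/Em 540/590 nm. Output given as Rose Bengal sodium equivalents.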

Assay [5] is described as follows: qHTS assay to test for compound auto fluorescence at 460 nm (blue) in HepG2 cell free culture (AID 720685). In a few lines:
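Compound (23 nL) or DMSO pinned into cell-free MEM with 10% FBS; blue fluorescence read at 405/460 nm excitation/emission, expressed as auto-fluorescence equivalency to triamterene.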

The nature of assay [6]: qHTS assay to test for compound auto fluorescence at 535 nm (green) in HepG2 cell free culture (AID 720686).
Assay [7] in a line: qHTS assay to test for compound auto fluorescence at 460 nm (blue) in HepG2 cells (AID 720687). The procedure, abridged:
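Blue-channel autofluorescence (Ex/Em 405/460 nm, triamterene-equivalent) was measured after 1 hr compound exposure at 37 C, 5% CO2. Cells were HepG2, plated overnight at 37 C in MEM plus 10% FBS.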

For assay [8], the target named is Glucocorticoid receptor (Homo sapiens) (UniProt P04150). Nature of the assay: qHTS assay to identify small molecule agonists of the glucocorticoid receptor (GR) signaling pathway (AID 720691; active = well fitted activation curve with a large enough effect in the signal ratio in the repeat runs, not every such curve was filed as active; the % refers to the signal ratio). In a few lines: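 GR-bla HeLa cells carrying a GRE-driven beta-lactamase reporter, exposed to compounds for 18 h at 37 C. Reporter activation read as fluorescence after 2 h with LiveBLAzer B/G FRET substrate at room temperature.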
Chain of Glucocorticoid receptor (Homo sapiens) (P04150 whole entry, looked up): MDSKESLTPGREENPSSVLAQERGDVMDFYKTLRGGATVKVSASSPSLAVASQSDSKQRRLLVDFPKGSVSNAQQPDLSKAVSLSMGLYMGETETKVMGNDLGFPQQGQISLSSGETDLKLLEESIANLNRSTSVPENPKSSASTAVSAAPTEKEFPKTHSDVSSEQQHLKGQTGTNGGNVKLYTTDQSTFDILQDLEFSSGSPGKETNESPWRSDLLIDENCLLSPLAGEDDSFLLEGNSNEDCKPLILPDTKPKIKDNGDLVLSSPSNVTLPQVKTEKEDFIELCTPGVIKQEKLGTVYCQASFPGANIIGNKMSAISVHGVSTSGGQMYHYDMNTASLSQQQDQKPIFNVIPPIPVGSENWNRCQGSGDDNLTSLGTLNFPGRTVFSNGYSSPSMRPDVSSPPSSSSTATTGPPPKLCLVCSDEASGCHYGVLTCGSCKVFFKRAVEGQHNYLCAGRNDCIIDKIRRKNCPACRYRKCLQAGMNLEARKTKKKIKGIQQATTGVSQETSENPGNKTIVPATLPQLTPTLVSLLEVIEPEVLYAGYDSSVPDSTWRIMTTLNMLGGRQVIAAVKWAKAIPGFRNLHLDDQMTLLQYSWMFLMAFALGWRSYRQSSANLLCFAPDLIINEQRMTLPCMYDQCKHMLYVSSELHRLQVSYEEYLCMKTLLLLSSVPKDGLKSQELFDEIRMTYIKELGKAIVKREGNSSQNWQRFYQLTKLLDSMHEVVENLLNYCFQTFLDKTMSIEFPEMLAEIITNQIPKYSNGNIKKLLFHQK

For assay [9] the target is unchanged. The assay is described as follows: qHTS assay to identify small molecule antagonists of the glucocorticoid receptor (GR) signaling pathway (AID 720692; active = well fitted inhibition curve with a large enough effect in the signal ratio in the repeat runs, not every such curve was filed as active; the % refers to the signal ratio). In a few lines:
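GR-bla HeLa cells carrying a GRE-driven beta-lactamase reporter received compound after 4 h plating, then dexamethasone (5 nM final). After 18 h at 37C, the FRET substrate was loaded for 2 h at room temperature and fluorescence read.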

Assay [10] is described as follows: qHTS assay to identify small molecule antagonists of the glucocorticoid receptor (GR) signaling pathway - cell viability counter screen (AID 720693). Note: nearly all actives have a fitted effect of over 55% in size.
A short description of assay [11]: qHTS assay for identifying genotoxic compounds that show differential cytotoxicity against isogenic chicken DT40 cell lines with known DNA damage response pathways - wild type cell line (AID 743012). Note: nearly all actives have a fitted effect of over 60% in size. The procedure, abridged: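 Wild-type DT40 cells (300/well) exposed to compounds for 40 hours at 37 C/5% CO2. Viability read by CellTiter-Glo luminescence after 30 min at room temperature.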

Assay [12] in a line: qHTS assay for identifying genotoxic compounds that show differential cytotoxicity against isogenic chicken DT40 cell lines with known DNA damage response pathways - Rad54/Ku70 mutant cell line (AID 743015). Note: nearly all actives have a fitted effect of over 60% in size.
Assay [13] can be described thus: qHTS assay to identify small molecule antagonists of the androgen receptor (AR) signaling pathway - cell viability counter screen (AID 743033; note: nearly all actives have a fitted effect of over 45% in size).
Assay [14] can be described thus: qHTS assay to identify small molecule antagonists of the androgen receptor (AR) signaling pathway using the MDA cell line - cell viability counter screen (AID 743041; note: nearly all actives have a fitted effect of over 45% in size). In a few lines:
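Cells were plated at 3,000 per well and left 5 h. Compounds in DMSO were then pinned in, followed by R1881. After 16 h at 37C, CellTiter-Fluor fluorescence gave viability.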

Assay [15] can be described thus: qHTS assay for identifying genotoxic compounds that show differential cytotoxicity against isogenic chicken DT40 cell lines with known DNA damage response pathways - Rev3 mutant cell line (AID 743014). Note: nearly all actives have a fitted effect of over 55% in size. Note: potency is the fitted concentration of half-maximal effect.
The target in assay [16] is Androgen receptor (Homo sapiens) (UniProt P10275). The assay is described as follows: qHTS assay to identify small molecule antagonists of the androgen receptor (AR) signaling pathway (AID 743035; active = well fitted inhibition curve with a large enough effect in the signal ratio in the repeat runs, not every such curve was filed as active; the % refers to the signal ratio). The procedure, abridged:
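HEK293 cells stably carrying UAS-beta-lactamase reporter, 2,000/well, given compounds plus R1881 agonist and incubated 16 h at 37C. LiveBLAzer B/G FRET substrate then added for 2 h at room temperature before fluorescence reading.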

Assay [17] shares this target. Nature of the assay: qHTS assay to identify small molecule agonists of the androgen receptor (AR) signaling pathway using the MDA cell line (AID 743040; note: nearly all actives have a fitted effect of over 20% in size). The procedure, abridged:
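Cells plated, 5 h at 37C/0% CO2; compound or DMSO pinned; 16 h at 37C; ONE-Glo added; luminescence measured after 30 min at room temperature. Reporter line: MDA-kb2 with MMTV-luciferase responsive to AR and GR.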

Assay [18] shares this target. The assay is described as follows: qHTS assay to identify small molecule antagonists of the androgen receptor (AR) signaling pathway using the MDA cell line (AID 743042; note: nearly all actives have a fitted effect of over 55% in size). The procedure, abridged: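 Antagonist mode: compounds plus R1881 agonist added to MDA-kb2 AR-luc cells, incubated 16 h at 37C. Luciferase reporter luminescence quantified, with multiplexed CellTiter-Fluor readout for cell viability.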

Each structure is given as a SMILES string. Several values for one entry are separate records, joined by “and”; a condition that tells them apart may be missing. Identical values can stand only once. Inconclusive results are not listed. The source holds several records for some structures; these can differ, active in one and inactive in another. Activity calls are given as the source filed them. Unless noted, calls come from the whole dose curve; as a rule, active = well fitted curve in the direction sought with a large enough effect in the repeat runs; inconclusive = weak or mixed curves; inactive = no such curve, though single readings can be large; an effect the other way counts as inactive or inconclusive.

Chain of Androgen receptor (Homo sapiens) (P10275 whole entry, looked up): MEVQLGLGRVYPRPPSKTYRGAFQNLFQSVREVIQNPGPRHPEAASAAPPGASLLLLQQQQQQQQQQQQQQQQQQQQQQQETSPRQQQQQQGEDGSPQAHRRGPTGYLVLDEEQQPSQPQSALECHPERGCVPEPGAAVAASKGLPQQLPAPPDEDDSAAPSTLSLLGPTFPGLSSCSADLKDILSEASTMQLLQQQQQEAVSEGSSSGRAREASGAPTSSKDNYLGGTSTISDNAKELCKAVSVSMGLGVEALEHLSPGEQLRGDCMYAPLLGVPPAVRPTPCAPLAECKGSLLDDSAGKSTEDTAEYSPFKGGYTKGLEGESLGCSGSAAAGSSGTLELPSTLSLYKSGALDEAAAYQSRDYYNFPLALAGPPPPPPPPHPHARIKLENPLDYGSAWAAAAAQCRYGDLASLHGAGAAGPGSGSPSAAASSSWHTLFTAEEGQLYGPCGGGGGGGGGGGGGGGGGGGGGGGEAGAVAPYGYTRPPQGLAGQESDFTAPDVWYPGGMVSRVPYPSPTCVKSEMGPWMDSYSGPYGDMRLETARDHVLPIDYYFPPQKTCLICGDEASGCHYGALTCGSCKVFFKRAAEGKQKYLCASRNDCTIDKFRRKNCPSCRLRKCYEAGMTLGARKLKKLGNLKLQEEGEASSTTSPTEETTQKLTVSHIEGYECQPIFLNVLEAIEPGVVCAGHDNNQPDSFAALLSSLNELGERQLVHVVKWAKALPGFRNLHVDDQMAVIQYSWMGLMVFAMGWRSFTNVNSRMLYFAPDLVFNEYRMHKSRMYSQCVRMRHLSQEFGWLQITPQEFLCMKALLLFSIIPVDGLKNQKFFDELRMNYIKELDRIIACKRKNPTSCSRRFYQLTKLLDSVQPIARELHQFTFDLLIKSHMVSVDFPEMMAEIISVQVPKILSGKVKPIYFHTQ

Consider `Cc1c(NC(C)C)c(=O)n(-c2ccccc2)n1C`, for which the compound was classed as inactive in assay [1], in assay [2], in assay [3], in [4], in assay [5] and in [6]. Further, the compound was called inactive in [7] and in assay [10]. The Potency entry in assay [8], in assay [9], in assay [11], in [12], in assay [13] and in assay [14] was “inactive” in each case.

For `NC(=O)c1cn(Cc2c(F)cccc2F)nn1`, the compound was called inactive in [1], in assay [2], in assay [3], in assay [4], in assay [5] and in assay [6]. Further, the call in assay [7] and in [10] was inactive. Further, the Potency result in [11], in assay [15], in [12], in assay [13] and in assay [14] was “inactive” in each case.

As to `CCOC(=O)CC(C)=O`, the result in assay [1], in assay [2], in assay [3], in assay [4], in assay [5] and in [6] was inactive. The outcome in assay [7] and in assay [10] was inactive. Besides, the Potency result in [11], in assay [15], in assay [13] and in [14] was “inactive” each time.

Consider `O=c1n(CCO)c(=O)n(CCO)c(=O)n1CCO`, for which the outcome in assay [1], in assay [2], in [3], in [4], in assay [5] and in [6] was inactive. Besides, the compound was classed as inactive in assay [7] and in [10]. Further, the Potency result in [11], in assay [12], in assay [13] and in [14] was “inactive” each time. Also, the Potency result in assay [15] is “inactive and 61.1 µM (active)”.

With `O=C(O)c1ccccc1OP(=O)(O)O`, the outcome in [1], in assay [2], in [3], in assay [4], in assay [5] and in assay [6] was inactive. Moreover, the outcome in assay [7] and in assay [10] was inactive. Further, the Potency entry in [8], in [9], in assay [11], in [15], in [13] and in [14] was “inactive” in each case.

In the case of `CN1CC(=O)NC1=N`, the compound was called inactive in assay [1], in assay [2], in assay [3], in [4], in assay [5] and in assay [6]. Moreover, the result in [7], in [10] and in assay [16] was inactive. The Potency entry in [8], in assay [9], in assay [11], in assay [13], in [17] and in [14] was “inactive” each time. The Potency entry in assay [18] was “inactive”.

As for `N[C@H]1CN(c2c(F)cc3c(=O)c(C(=O)O)cn(C4C[C@H]4F)c3c2Cl)CC12CC2` (stereo partly specified), the result in [1], in assay [2], in assay [3], in assay [4], in assay [5] and in assay [6] was inactive. Further, the compound was classed as inactive in assay [7] and in assay [10]. Further, the Potency entry in [8], in [9], in [11], in [15], in assay [13] and in assay [14] was “inactive” throughout.

The values above are taken from PubChem BioAssay (Tox21).
